HT1080NT lethal: kills 2HG-producing HT-1080-NT fibrosarcoma cells. HT-1080-NT fibrosarcoma viability, CellTiter-Glo ATP luminescence, 48 h. Potency, µM (doses to about 46.1 µM), for the others: top-dose activity, negative = less viability, actives largely listed as cytotoxic. actives 1.6% (n = 360,000). AID 686970;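 also: NT is the 2HG producing partner of a matched IDH1 knockdown line; potency is read from the fitted curve at half-maximal effect; 0% = DMSO-treated cells and -100% = media-only wells without cells; nearly all actives have a fitted effect of over 55% in size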
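Toxicity toward the 2HG-producing NT line was scored as %Activity, normalised to DMSO and no-cell wells, from CellTiter-Glo luminescence after 48 hours' treatment.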
DT40 TDP1 no CPT: qHTS for Inhibitors of human tyrosyl-DNA phosphodiesterase 1 (TDP1): qHTS in cells in absence of CPT | DT40 Tdp1-/- hTDP1 cells, no CPT, ATP luminescence, 48 h | Potency, µM (top dose mostly 46.2 µM), for inactives: top-dose activity change, negative = growth inhibition, hits mostly inhibitors | actives 15% (n = 420,000); also: potency is read from the fitted curve at half-maximal effect; nearly all actives have a fitted effect of over 55% in size
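A cellular qHTS used chicken DT40 cells lacking endogenous Tdp1 but carrying stably transfected human TDP1. Compounds were applied without camptothecin, and cell growth kinetics were judged by ATP-dependent luminescence after ≥48 hr.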
DT40 TDP1 CPT: DT40-hTDP1 cell growth loss with CPT | chicken DT40 Tdp1-/-;hTDP1 cells + 20 nM CPT, ATP luminescence, 48 h | Potency, µM (top dose mostly 46.2 µM), for the others: at the highest dose activity change, negative = growth inhibition, hits mostly inhibitors | actives 12% (n = 420,000); also: potency is read from the fitted curve at half-maximal effect; nearly all actives have a fitted effect of over 55% in size
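Cell growth measured by CellTiter-Glo luminescence after a minimum 48 h, 37 C compound exposure with 20 nM CPT in Tdp1-knockout DT40 cells stably expressing hTDP1, seeded 400/well; qHTS titration format.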
ELG1 repair inh: blocks ELG1-dependent DNA repair in HEK293T cells. HEK293T ELG1-luciferase reporter, luminescence, 16 h; DNA damage induced by 5-fluorouridine. Potency, µM (highest dose often 46.1 µM), for the others: at the top dose activity change, negative = inhibition, usual class: inhibitors. actives 2.3% (n = 330,000). AID 504467; also: potency is read from the fitted curve at half-maximal effect; nearly all actives have a fitted effect of over 55% in size
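5-Fluorouridine DNA damage + compound/DMSO, 2,000 cells/well, 16 h, 37 °C/5% CO2. ONE-Glo, 30 min RT, luminescence. Readout = decrease in reporter signal.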
IL-1B inflam inh: inhibitors of inflammasome signaling (IL-1 beta secretion) | THP-1 LPS/ATP IL-1B secretion, AlphaLISA, 16 h; stronger effect = lower value | activity change, % at 57.5 µM | actives 4.7% (n = 360,000) | AID 743279; in the data active = activity change below about -50%; inconclusive = mostly about -30% to -49%
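THP-1 cells pretreated 1 hr with compounds (up to 57.5 uM final), then stimulated with LPS (250 ng/mL final) plus ATP (1.25 mM final); secreted IL-1B measured by AlphaLISA after 16 hr, decreased signal indicating inhibition.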
HT1080 IDH1KD tx: HT-1080 IDH1 knockdown cell toxicity (counter line) | HT-1080 IDH1 knockdown viability, ATP luminescence, 48 h | Potency, µM (titrated, usually from 46.1 µM), for the others: top-dose activity, negative = toxicity, usual class: cytotoxic | actives 2% (n = 360,000) | AID 686971;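 also: potency is read from the fitted curve at half-maximal effect; 0% = DMSO wells and -100% = cell-free medium wells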
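CellTiter-Glo luminescence after 48 h compound exposure at 37 degrees C of IDH1-knockdown HT-1080 cells in 5% FBS RPMI. %Activity scaled between DMSO wells and cell-free media wells, with curves fitted and assigned curve classes.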
An asterisk follows results filed as active; ? = inconclusive; nt = no result given; [ ] = another dose, or the depositor's remark. Hits are enriched below; roughly 19% of the tested compounds scored in any of these assays. Unless noted, calls follow the shape of the dose curve; as a rule, active = well fitted curve in the direction sought with a large enough effect; inconclusive = small, poorly fitted or top-dose-only effect, or another doubt; inactive = no such curve, though single readings can be large; an effect the other way counts as inactive or inconclusive. Unless noted, % is scaled to controls: 0 for no effect and ±100 for the full control effect.

SMILES	HT1080NT lethal	DT40 TDP1 no CPT	DT40 TDP1 CPT	ELG1 repair inh	IL-1B inflam inh	HT1080 IDH1KD tx
COCCCN1C(=O)C(CC(=O)NC2CCCCC2)CC(C(=O)N(C)C)=C1C (stereo not given)	1.5%	-13.5%	-0.1%	nt	-0.3	12.5%
O=C1c2ccccc2C(Nc2ccc(S(=O)(=O)N3CCOCC3)cc2)N1c1cccnc1 (stereo not given)	0.0%	-20.5%	-8.4%	2.1%	10.2	8.7%
COC(=O)c1c(NC(=O)CCNCc2ccco2)sc2c1CCC2	?	?	23.1µM*	1.3%	-50.8*	?
Cn1c(=O)c2c(nc(N3CCN(Cc4ccccc4)CC3)n2CC(=O)c2ccccc2)n(C)c1=O	11.9%	-0.2%	-20.8%	nt	11.5	-2.0%
C[C@H]1CN([C@@H](C)CO)S(=O)(=O)c2ccc(Br)cc2O[C@H]1CN(C)C(=O)Cc1ccccn1	10.8%	-23.1%	0.4%	nt	-8.7	-3.2%
COc1cc(OC)c(C(=O)/C=C/c2ccccc2)c(O)c1O	-16.2%	?	?	-32.0%	-100.2*	-17.5%
O=C(Cc1ccccc1Cl)NCc1cccnc1	1.4%	11.2%	5.6%	?	13.2	0.0%
COc1ccc(OC)c(CNC(=O)CCn2c(=O)c3cccn3c3ccc(F)cc32)c1	4.2%	?	?	-0.3%	23.2	0.1%
COc1cccc(NC(=O)Cn2c(-c3nonc3N)nc3ccccc32)c1	nt	-2.6%	-12.0%	nt	nt	nt
CC1(C)CC2(OC2c2ccccc2[N+](=O)[O-])C(=O)c2ccccc21 (stereo not given)	-12.2%	18.4µM*	16.4µM*	nt	3.1	-11.9%
Cc1sc2ncnc(N3CCC(C(=O)N(C)CC(=O)Nc4cccc(F)c4)CC3)c2c1C	?	13µM*	9.2µM*	nt	?	?
COc1ccc(C(=O)N(C)C2CCCc3ccccc32)cc1OC1CCN(C(C)C)CC1 (stereo not given)	5.4%	?	20.6µM*	-4.3%	-0.7	14.8%
Cc1oc(-c2cccc(Cl)c2)nc1CS(=O)(=O)CC(=O)NC(C)CCc1ccccc1 (stereo not given)	nt	?	-29.8%	nt	nt	nt
Cc1ccc(C)c(Nc2cc(C)nc3ccccc23)c1	-9.9%	16.4µM*	14.6µM*	nt	-70.3*	?
CC(C)Oc1ccc(CNC(=O)c2ccc3c(c2)nc2n3CCOC2)cc1	nt	-4.7%	3.0%	nt	nt	nt
Cc1cccc(C)c1NC(=O)Cn1c(=O)n(CCC(=O)NCc2ccc3c(c2)OCO3)c(=O)c2sccc21	nt	-19.2%	-4.8%	nt	nt	nt
Cc1cc(C(=O)COC(=O)c2cccnc2Cl)c(C)n1CC1CCCO1 (stereo not given)	4.0%	?	23.1µM*	?	25.3	0.1%
CCc1cc(=O)[nH]c(SCc2nc(-c3cccc(Cl)c3)no2)n1	nt	16.4µM*	18.4µM*	nt	nt	nt
COc1ccccc1CN(C)CC(=O)NC1CCCc2ccccc21 (stereo not given)	-7.2%	?	14.6µM*	-24.8%	4.4	-19.1%
COc1ccccc1C1CN(CC(=O)N2CCC(C(O)c3ccccn3)CC2)Cc2ccccc2O1 (stereo not given)	nt	?	-8.2%[9.04 µM]	nt	nt	nt
COCCN(CCOC)C(=O)c1ccc(CSc2nc3ccccc3s2)cc1	?	?	?	?	6.4	-12.4%
O=C(/C=C/c1ccc(Br)o1)NC(c1ccccc1)c1ccccc1	-19.7%	?	9.2µM*	0.7%	?	-24.1%
COc1ccc2[nH]c(=O)c(CN(c3ccc(C)c(C)c3)S(C)(=O)=O)cc2c1	-10.9%	-26.7%	-22.4%	?	-9.1	-1.1%
CCOC(=O)c1cc2c(c(-c3cccc(-c4cc5ccccc5o4)c3)n1)[C@@H](CCO)N(S(=O)C(C)(C)C)C2 (stereo not given in full)	?	?	-20.0%	nt	-14.7	?
CCCCn1nnnc1C1(C)CCC(=O)N1CCOC (stereo not given)	20.6%	-12.2%	-8.1%	nt	51.8	14.8%
SMILES	HT1080NT lethal	DT40 TDP1 no CPT	DT40 TDP1 CPT	ELG1 repair inh	IL-1B inflam inh	HT1080 IDH1KD tx
Cc1ccc(-n2c(=O)cc(N3CCN(c4ccccc4Cl)CC3)[nH]c2=O)cc1	nt	-27.2%	-23.8%	nt	nt	nt
CC1CCN(S(=O)(=O)c2ccc(C(=O)OC(C)C(=O)NC3CCCCC3C)cc2)CC1 (stereo not given)	9.8%	?	0.0%	2.6%	-0.8	2.6%
CCOc1ccccc1NC(=O)c1c(NC(=O)COc2ccccc2)sc2c1CCCCC2	nt	2.06µM*	2.06µM*	nt	nt	nt
COc1ccccc1N1CCN(C2CCN(C(=O)c3ccc(F)cc3)CC2)CC1	13.8%	-27.2%	-16.5%	-9.2%	26.2	8.8%
O=C1Nc2ccccc2/C1=C/C(=O)c1cccs1	?	8.2µM*	6.51µM*	-3.3%	-119.5*	?
CCCOc1ccc(NC(=O)C(=O)NCCCN2CCOCC2)cc1	nt	-18.3%	-19.6%	nt	nt	nt
O=C(O)C1(O)C[C@@H](O)C(O)[C@H](O)C1 (stereo not given in full)	-3.4%	?	2.3%	nt	5.1	15.3%
C[C@H](CO)N1C[C@H](C)[C@H](CN(C)C(=O)Nc2ccc(C(F)(F)F)cc2)Oc2ncc(Br)cc2C1=O	-10.3%	?	?	nt	-6.7	-4.2%
CCN(C[C@H]1N[C@@](Cc2ccccc2)(C(=O)OC)[C@H]2C(=O)N(C)C(=O)[C@@H]12)C(=O)COc1ccccc1	2.9%	-16.3%	-25.8%	-7.6%	-8.5	4.5%
COc1ccc(CCNC(=O)CCCn2c(=O)c3cccn3c3ccc(F)cc32)cc1OC	nt	11.6µM*	14.6µM*	nt	nt	nt
NC1=NC2(CCCCC2)N(c2cccc(Cl)c2)C(N)=N1	4.3%	0.461µM*	10.3µM*	-0.4%	-11.8	3.7%
COc1ccc2cc(-c3[nH]ncc3CN3CCCCO3)ccc2c1	-15.7%	?	?	?	6.8	-11.9%
CCOc1ccc2[nH]c3c(N4CCc5ccccc5C4)ncnc3c2c1	18.4µM*	16.4µM*	14.6µM*	18.3µM*	nt	10.3µM*
CC(C)C[C@H]1CN(CCCC[C@H]2CNC(=O)C(=O)N2CCC2CCCCC2)C(=O)C(=O)N1CC1CCCCC1	10.6%	18.4µM*	16.4µM*	nt	-23.5	1.5%

Screening results (PubChem)
